Here are results for four molecules from PubChem BioAssay AID2284372 (EPA ToxCast).

Inconclusive results are not listed. Active and inactive are the calls of the source. How the source made its calls: active means hit-call score of the fitted dose curve at least 0.9, where 1 is the maximum; inconclusive means response in the unintended direction; inactive means score below 0.9.

Chain of Glucocorticoid receptor (Homo sapiens) (P04150 whole entry, looked up): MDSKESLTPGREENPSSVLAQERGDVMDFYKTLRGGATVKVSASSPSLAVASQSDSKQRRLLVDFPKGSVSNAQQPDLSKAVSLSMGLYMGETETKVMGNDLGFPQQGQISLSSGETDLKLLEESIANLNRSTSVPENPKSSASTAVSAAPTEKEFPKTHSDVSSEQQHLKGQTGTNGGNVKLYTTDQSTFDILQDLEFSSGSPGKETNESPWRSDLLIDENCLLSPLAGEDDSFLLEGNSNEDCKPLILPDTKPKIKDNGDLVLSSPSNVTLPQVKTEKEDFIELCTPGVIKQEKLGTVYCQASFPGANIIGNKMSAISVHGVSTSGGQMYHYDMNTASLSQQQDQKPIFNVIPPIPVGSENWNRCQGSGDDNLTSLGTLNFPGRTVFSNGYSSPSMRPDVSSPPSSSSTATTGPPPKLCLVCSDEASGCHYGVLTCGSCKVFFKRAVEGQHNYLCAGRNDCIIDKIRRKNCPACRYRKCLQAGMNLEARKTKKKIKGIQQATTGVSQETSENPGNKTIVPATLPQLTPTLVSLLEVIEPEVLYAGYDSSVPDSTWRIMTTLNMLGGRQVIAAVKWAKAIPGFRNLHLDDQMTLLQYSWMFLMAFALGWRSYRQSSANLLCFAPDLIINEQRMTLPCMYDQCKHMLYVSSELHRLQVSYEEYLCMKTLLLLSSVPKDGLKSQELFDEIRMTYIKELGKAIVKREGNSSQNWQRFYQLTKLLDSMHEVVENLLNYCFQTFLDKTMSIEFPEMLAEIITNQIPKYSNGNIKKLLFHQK

This test concerns the target Glucocorticoid receptor (Homo sapiens) (UniProt P04150). Nature of the test: ATG_hGR_EcoTox2: Attagene TRANS-FACTORIAL EcoTox-2 HepG2 Assay for human Glucocorticoid Receptor (GR). The protocol:
ATG_EcoTox2 is a cell-based, multiplexed assay created by modifying the existing Attagene TRANS-FACTORIAL system to include a panel of nuclear receptors from some or all the following species: human (Homo sapiens), african clawed frog (Xenopus laevis), rainbow trout (Oncorhynchus mykiss), japanese medaka (Oryzias latipes), and zebrafish (Danio rerio). The ECOTOX2-FACTORIAL format uses HepG2, a human liver cell line, with measurements taken at 24 hours after chemical dosing in a 24-well plate. ATG_hGR_EcoTox2 is one of 29 assay components calculated in the ATG_EcoTox2 assay. It is designed to make measurements of mRNA induction, a form of inducible reporter, as detected with fluorescence intensity signals by Reverse transcription polymerase chain reaction (RT-PCR) and Capillary electrophoresis technology.The assay endpoint ATG_hGR_EcoTox2 was analyzed in the positive analysis fitting direction relative to DMSO as the negative control and baseline of activity. Using a type of inducible reporter, measures of mRNA for gain-of-signal activity can be used to understand the reporter gene at the transcription factor-level as they relate to the gene for glucocorticoid receptor. Furthermore, this assay endpoint can be referred to as a primary readout, because this assay has produced multiple assay endpoints where this one serves a reporter gene function. To generalize the intended target to other relatable targets, this assay endpoint is annotated to the nuclear receptor intended target family, where the subfamily is steroidal.
Human liver HepG2 cells are transiently transfected with multiple reporter transcription units (MRTUs) in 6-well plates using FuGene 6 reagent (Roche; 3 ml FuGene/1 mg DNA). The MRTU constructs are regulated by a cis-regulating element (promoter). Each RTU expresses a GAL4-UAS that regulates the transcription of a nearby target reporter gene sequence. A major difference between the CIS and TRANS system is that in CIS activities of endogenous TFs are measured, whereas the TRANS assay evaluates changes in activities of exogenous, chimeric NR-Gal4 proteins. […] At the end of 24 hour incubation, total RNA was isolated using TriZol reagent (Invitrogen). The isolated RNA is then reverse-transcribed using oligo(dT) primer and Mo-MLV reverse transcriptase (Invitrogen) with DNAse I (Ambion) treatment for 30 min. The one-tenth of the produced cDNA was amplified by PCR using Taq DNA polymerase (Invitrogen) and two reporter sequence-specific primers. […] The fragments were purified using Qiaquick PCR columns (Qiagen), analyzed on an ABI 3130xL genetic analyzer (Applied Biosystems) with peak positions identified by using a set of X-rhodamine (ROX)-labeled MapMarker1000 molecular weight standards (BioVentures). […]
As for `O=P(Oc1ccccc1)(Oc1ccccc1)Oc1ccccc1`, the call was inactive. For the molecule `CCCCOCN(C(=O)CCl)c1c(CC)cccc1CC`, the call was inactive. Turning to `CC(c1cc2ccccc2s1)N(O)C(N)=O` (centres undefined), the AC50 was 50 µM (active). On to `CC(C)(Oc1ccc(Cl)cc1)C(=O)O`, for which the molecule was called inactive.
